Shn3 3UTR inh: Schnurri-3 reporter inhibition in Clone20 osteoblasts | Clone20 osteoblast Shn3 3'UTR firefly luciferase, 24 h | inhibition, % at 12.5 µM | hit rate 0.52% among 360,000 | AID 588674;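 active = mean inhibition of at least 75% with every replicate also reaching 75%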;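 also: 0% = median of neutral control wells and 100% = pilot-screen positive control compound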
KKLEB cytotox: counter-screen for CF NF-kB inhibitors: cytotoxicity; activity change (cytotoxicity), % at 5 µM; hit rate 0.36% among 360,000; AID 602141; KKLEB CF airway cells viability, ATPlite luminescence, overnight; stronger effect = lower value; cells stimulated with P. aeruginosa culture filtrate;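 active = corrected activity change at or below -50% at 5 µM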
Peg3 promoter: reduces Peg3 promoter-driven luciferase expression in HeLa; HeLa PEG-Prom luciferase reporter, luminescence, overnight; inhibition, % at 20 µM; hit rate 1.7% among 360,000; AID 588405;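 active = inhibition of at least 50% at 20 µM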
CF NFkB block: cystic fibrosis NF-kB activation inhibition. hit rate 0.86% among 360,000. AID 588850. KKLEB NF-kB-GFP reporter, PAF-induced, GFP fluorescence overnight. inhibition, % at 5 µM;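 active = at least 50% inhibition at 5 µM, scaled per plate between neutral and stimulator controls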;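 also: PAF is a Pseudomonas aeruginosa culture filtrate used as stimulus; plate controls were PAF-stimulated DMSO wells for no effect and unstimulated DMSO wells for full effect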
LMP1 NFkB inh: Epstein-Barr LMP1 NF-kappaB reporter inhibition; LMP1-induced NF-kappaB luciferase reporter cells, luminescence; inhibition, % at 12.5 µM; AID 504558; hit rate 0.69% among 350,000; in the data active = inhibition above about 41%;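 also: 0% = neutral control wells and 100% = reference inhibitor control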
HIF-2a inh: HIF-2a inhibition; 786-0 RCC cells HIF-2a reporter, luciferase luminescence, overnight; inhibition, % at 18.8 µM; hit rate 0.72% among 360,000; AID 624352;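 active = inhibition of the luminescence signal of 40% or more relative to plate controls, in a single-dose primary screen at 18.75 µM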
Mdm2-MdmX confirm: confirmation of inhibitors of human Mdm2/MdmX interaction, set 2; inhibition, % at 8 µM; SaOS-2 split-luciferase Mdm2/MdmX complementation, luminescence; hit rate 99% among 740; shares compounds with HIF-2a inh;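 active = mean inhibition of the luminescence signal across two replicates at or above 26 percent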
Target sequence (O15151 whole entry, looked up): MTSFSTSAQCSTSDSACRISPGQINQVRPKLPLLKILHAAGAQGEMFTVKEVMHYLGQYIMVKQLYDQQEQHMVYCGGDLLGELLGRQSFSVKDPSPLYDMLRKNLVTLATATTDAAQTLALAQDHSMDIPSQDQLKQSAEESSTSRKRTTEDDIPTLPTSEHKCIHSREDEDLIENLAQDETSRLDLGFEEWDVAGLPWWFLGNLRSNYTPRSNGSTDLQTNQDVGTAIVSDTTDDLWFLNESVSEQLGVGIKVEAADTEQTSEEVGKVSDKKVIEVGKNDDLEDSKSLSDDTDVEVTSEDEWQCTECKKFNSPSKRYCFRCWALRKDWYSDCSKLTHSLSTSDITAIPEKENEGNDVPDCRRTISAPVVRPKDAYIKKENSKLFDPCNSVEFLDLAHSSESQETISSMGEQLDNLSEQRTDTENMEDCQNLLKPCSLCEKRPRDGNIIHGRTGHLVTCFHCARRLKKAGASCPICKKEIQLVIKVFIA
Target sequence (Q00987 whole entry, looked up): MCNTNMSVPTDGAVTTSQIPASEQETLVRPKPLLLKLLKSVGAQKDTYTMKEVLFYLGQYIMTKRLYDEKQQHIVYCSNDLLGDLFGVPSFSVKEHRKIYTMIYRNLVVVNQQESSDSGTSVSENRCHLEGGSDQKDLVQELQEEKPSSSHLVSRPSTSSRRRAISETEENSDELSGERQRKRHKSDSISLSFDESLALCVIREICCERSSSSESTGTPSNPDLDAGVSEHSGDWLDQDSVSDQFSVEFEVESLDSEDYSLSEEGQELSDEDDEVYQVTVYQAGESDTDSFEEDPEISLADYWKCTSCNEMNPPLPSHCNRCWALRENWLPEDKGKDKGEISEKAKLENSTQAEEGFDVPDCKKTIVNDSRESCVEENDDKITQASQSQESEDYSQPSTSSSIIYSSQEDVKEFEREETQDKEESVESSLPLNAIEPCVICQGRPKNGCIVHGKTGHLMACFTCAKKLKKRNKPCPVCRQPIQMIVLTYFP
HIF-2a inh conf: confirmation of HIF-2a inhibitors. shares compounds with HIF-2a inh. 786-0 RCC cells, HIF-2a luciferase reporter luminescence, overnight. inhibition, % at 18.8 µM. hit rate 56% among 1,800. AID 651580;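 active = mean inhibition across four replicates of at least 40 percent at the single tested concentration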
HIF-1a cs: counter-screen for HIF-2a inhibitors: HIF-1a inhibition in MiaPaCa-2 cells. AID 651589. shares compounds with HIF-2a inh. inhibition, % at 18.8 µM. hit rate 72% among 1,800. MiaPaCa-2 HIF-1a luciferase reporter, desferoxamine, overnight;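 active = mean inhibition of the reporter signal across four replicates at the single tested dose of 50% or more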
The depositor's hits bear a star; / = no result shown; ! = not active in a repeat. Shown are actives, neighbours in structure and some others; about 2.9% of the full set was active somewhere.

SMILES | Shn3 3UTR inh | KKLEB cytotox | Peg3 promoter | CF NFkB block | LMP1 NFkB inh | HIF-2a inh | HIF-2a inh conf | HIF-1a cs | others
Cc1cc(N/N=C/c2ccc(N(C)C)cc2)c2ccccc2n1 | 1 | 2 | 26 | -12 | -18 | -120 | / | /
FC(F)(F)c1cc(-c2ccccc2)nc2nc(N3CCOCC3)sc12 | 19 | 13 | 11 | -11 | 1 | 2 | / | /
CCCCCCCCCCCCCCCC[n+]1ccc(C(N)=O)cc1 | 69 | -69* | 98* | 63* | -2 | 80* | 53* | 100* | Mdm2-MdmX confirm=100*
O=C(COC(=O)c1cccc(S(=O)(=O)N2CCOCC2)c1)NC1CCCCC1 | -3 | 10 | -11 | -2 | -14 | 11 | / | /
CC1CC2(C)Oc3ccccc3CC2C(C)C1CNCCCN(C)C (stereo unspecified) | 13 | -20 | 107* | 23 | -32 | 84* | 6 | 105* | Mdm2-MdmX confirm=101*
OC(c1ccccc1)(c1nc(-c2cccc3cccnc23)cs1)C(F)(F)F (stereo unspecified) | 19 | -9 | 7 | 19 | / | -12 | / | /
CC(C)(C)NC(=O)COC(=O)C1c2ccccc2Oc2ccccc21 | -6 | 10 | 2 | -10 | -3 | 12 | / | /
COC(=O)c1ccc(-n2ccnc2)cc1 | -16 | -8 | -3 | -8 | -16 | 14 | / | /
CCN1CCN(Cc2ccc(NC(=O)c3cc(NC(=O)c4cncc(-c5ccc(C#N)cc5)c4)cc(OC)c3)cc2C(F)(F)F)CC1 | 98* | -73*! | 106* | 57*! | -25 | 89*! | 17 | 98*
O=C(N/N=C/c1c(O)ccc2ccccc12)c1ccc(Br)o1 | 83 | -6 | 49 | -17 | 61* | -30 | / | / | Mdm2-MdmX confirm=90*
COc1ccc(CCNC(=O)c2cc3c(=O)n4cccc(C)c4nc3n(Cc3ccco3)c2=N)cc1OC | 28 | -8 | -3 | 14 | -4 | 60* | -4 | 41 | Mdm2-MdmX confirm=17
CCc1ccc(S(=O)(=O)Nc2ccc(-c3ccc4nnc(C)n4n3)cc2)s1 | 17 | 3 | 5 | -8 | 15 | -3 | / | /
Cc1c(-c2ccc(F)cc2)[n+](=O)c2c(n1[O-])CCCCC2 | 7 | 10 | -8 | -9 | -6 | -3 | / | /
CC(=O)c1ccc2noc(-c3ccccc3)c2c1 | -7 | -5 | -16 | 1 | -4 | -20 | / | /
O=C(Nc1ccc(Cl)cc1)c1nc[nH]c1C(=O)NCCN(CCNC(=O)c1[nH]cnc1C(=O)Nc1ccc(Cl)cc1)CCNC(=O)c1[nH]cnc1C(=O)Nc1ccc(Cl)cc1 | 10 | -56* | 101* | 71* | -2 | -42 | / | / | Mdm2-MdmX confirm=100*
Cc1cccc(-c2ccc3[nH]c4c(c3c2)CCN2C[C@@H]([C@H](C)OC(=O)Nc3ccccc3C)[C@@H](N(C)C(=O)Nc3ccccc3C)C[C@@H]42)c1 | -9 | 15 | 40 | 16 | -11 | 56* | 1 | 83*
Cc1ccc([N+](=O)[O-])c(NC2OC(CO)C(O)C2O)c1 (stereo unspecified) | 3 | -1 | 10 | 6 | 1 | 4 | / | /
O=C(Nc1cccc(C(F)(F)F)c1)c1cccc2c(-c3cccnc3)coc12 | 12 | -13 | 6 | -3 | / | -6 | / | /
COc1ccc(/C=N/NC(=O)c2cc(Br)ccc2O)cc1Cn1cc(Cl)cn1 | -6 | 3 | 1 | -3 | -1 | 6 | / | /
Brc1cc(Br)c2ncnc(N3CCCCC3)c2c1 | 15 | -20 | 56* | 52* | 13 | 54* | 25 | 88*
CCNc1nc(C)c2cc(Br)c(=O)n(CC)c2n1 | 47 | -44 | 44 | 33 | -3 | 55* | 39 | 46
O=S(=O)(CC(CN1CCCCC1)N1CCCCC1)c1ccc2ccccc2c1 (stereo unspecified) | 52 | -59* | 109* | 97* | 15 | 62* | 21 | 104*
Cn1cc([N+](=O)[O-])c(C(=O)Nc2ccc(Br)cn2)n1 | -10 | 10 | 15 | 16 | 4 | -438 | / | /
O=C(Cn1ncc(Cl)c(Cl)c1=O)NCC1CCCCC1 | 75 | -73* | 108* | 95* | 86* | 97* | 91* | 105*
CCN(C(=O)COC(=O)/C(=C/c1ccccc1)n1nnnc1C)C1CCCCC1 | -17 | 17 | 16 | 14 | 10 | 42* | 37 | 63*
SMILES | Shn3 3UTR inh | KKLEB cytotox | Peg3 promoter | CF NFkB block | LMP1 NFkB inh | HIF-2a inh | HIF-2a inh conf | HIF-1a cs | others
O=C(NCCCN1CCOCC1)/C(=C/c1ccc(-c2cccc([N+](=O)[O-])c2)o1)NC(=O)c1ccccc1 | 16 | -1 | 2 | -21 | 1 | -13 | / | /
CC1CCN(c2ccc3c(c2)S(=O)(=O)c2cccc(C(=O)NC[C@@H]4CCCO4)c2C3=O)CC1 | 2 | 5 | -44 | -14 | 1 | -137 | / | /
CC[C@]12c3[nH]c4cc(-c5ccco5)ccc4c3CCN1C(=O)[C@@H](CC(=O)NCCCn1ccnc1)C[C@@H]2C(=O)N1CCN(C(=O)C2CC2)CC1 | -22 | 14 | -12 | -1 | -7 | 5 | / | /
N#Cc1ccccc1Cn1cc(/C=C/[N+](=O)[O-])c2ccccc21 | 96* | -20 | 106* | 40 | 24 | 96* | 97* | 105*
COc1ccccc1NC(=O)C(=O)N(c1cccnc1)C(C(=O)NC(C)(C)C)c1ccccc1F (stereo unspecified) | -5 | -19 | 19 | 12 | -6 | 12 | / | /
COC(=O)C1c2ccccc2-c2ccccc21 | 39 | -5 | 1 | -1 | 6 | 15 | / | /
CCCC1CCC(C(=O)n2nc(N)c3cc4ccc(OC)cc4nc32)CC1 (stereo unspecified) | -2 | 3 | 9 | 36 | 6 | 15 | / | /
O=C(O)C(=Cc1cccc([N+](=O)[O-])c1)c1ccccc1 | -14 | -13 | -3 | 10 | -4 | 10 | / | /
C/C(=N\NC(=S)NC1CCCCC1)c1ccccc1 | 1 | 0 | -153 | 10 | -2 | -117 | / | /
CCOc1cc(/C=C2\CN(CC)C/C(=C\c3ccc(O)c(OCC)c3)C2=O)ccc1O | 97* | -40 | 110* | 87* | -111 | 93* | / | / | Mdm2-MdmX confirm=102*
[2H]C(CCOS(N)(=O)=O)c1ccc(C(C)(C)C)cc1 (stereo unspecified) | 1 | 6 | 59* | 12 | 11 | 57* | 63* | 45
COc1cc(Cl)c([C@@H]2C[C@H]3CN(c4ccccc4)C(=O)[C@]34CCCN24)cc1OC | 3 | -12 | 19 | -4 | -1 | 14 | / | /
C#CCN(C[C@@H]1[C@@H](OC(=O)Nc2cccs2)[C@@H](OC(=O)Nc2cccs2)Cn2c(=O)ccc(=O)n21)S(=O)(=O)c1ccc(C)cc1 | -12 | -60* | 96* | 81* | -38 | 97* | 96* | 108*
CN(c1ccccc1)S(=O)(=O)c1ccc(NC(=O)c2nc(S(C)(=O)=O)ncc2Cl)cc1 | 99* | -29 | 111* | 108* | -3 | 65* | 99* | 94* | Mdm2-MdmX confirm=103*
CCOc1cccc2sc(N(CCN(C)C)C(=O)/C=C/c3cccs3)nc12 | -42 | -24 | 38 | 44 | 3 | 3 | / | /
COc1ccc(C(C#N)=C2C=CC(=NO)C(C)=C2Cl)cc1 | 16 | -3 | 12 | 5 | -2 | -27 | / | /

Bioassay records from PubChem BioAssay.
